Test results: PubChem BioAssay AID2314 (National Center for Advancing Translational Sciences (NCATS), 2010)
The whole screen tested about 300,000 compounds, of which about 37,000 (12%) were called active. The entries come from a sample that favours actives as a whole. Unmarked numbers belong to inactive results. Rule as the data show it: active = max response mostly above about 13% (no sharp cut-off); inactive = mostly below about 14%.

assay: Cycloheximide Counterscreen for Small Molecule Inhibitors of Shiga Toxin; conditions: cell reporter, cycloheximide protein synthesis inhibition counterscreen; active compounds read high; also: read at 38.3 µM for the half of the compounds with a filed dose; 0% is about no effect

SMILES | max response
NC(=O)CCC(NS(=O)(=O)c1ccc(Cl)cc1)C(=O)NCc1ccccc1Cl (stereo not given) | -1.61%
CN(Cc1ccccc1Cl)C(=O)C1CCC(=O)N(CCc2cccc(F)c2)C1 (stereo not given) | 10%
O=C(NCCCN1CCOCC1)c1cc2c(s1)CCC2 | 15.4% (active)
Cc1cc(/C=N/Nc2ccc([N+](=O)[O-])cn2)c(C)n1-c1cccc(C(=O)O)c1 | 27.7% (active)
Cc1ccc(C(=O)Cn2cccn2)cc1 | 6.54%
CC(C(=O)N1CCN(c2ccccc2F)CC1)c1ccc([N+](=O)[O-])cc1 (stereo not given) | -0.676%
CN1CCN(c2ccccc2NC(=O)COc2ccc(C3CCCCC3)cc2)CC1 | -1.31%
COc1ccc(Br)cc1/C=N/Nc1ccc(Cl)c(C(=O)O)c1 | 7.13%
COc1ccccc1N1CC(C(=O)Nc2nnc(SCC(=O)NCC3CCCO3)s2)CC1=O (stereo not given) | 8.07%
CC(C)(C)C(=O)CSc1nc2ccccc2o1 | 34.5% (active)
O=C(COc1nsnc1N1CCOCC1)Nc1ccccc1Cl | 8.06%
Cc1ccc(C2(C(F)(F)F)N=C3Sc4cc(C)cc(C)c4N3C(=O)N2)cc1 (stereo not given) | 18.6% (active)
O=C(N/N=C/c1cccnc1)c1cc2ccccc2cc1O | 35.6% (active)
CC(=O)Nc1ccccc1OC(=O)N1CCOCC1 | 11.6%
CN(C)S(=O)(=O)c1ccc2oc(SCC(=O)Nc3ccccc3F)nc2c1 | 40% (active)
Cc1cc(C(=O)CSc2nc(N)cc(=O)[nH]2)c(C)n1-c1cccc(F)c1 | 7.82%
CSCCC(=O)N1CCCC(CNC(=O)c2ccccc2Cl)C1 (stereo not given) | -3.24%
Cc1ccc(OCCCC(=O)Nc2ccc(S(=O)(=O)Nc3cc(C)nc(C)n3)cc2)cc1 | -2.32%
O=C(NCc1cccnc1)c1nc(-c2cccs2)no1 | 13.1%
Cc1nc2cc(C(F)(F)F)ccc2n1CCNc1nc(-c2cc(Cl)c(N)c(Cl)c2)cs1 | -1.25%
CC(C)(C)OC(=O)N1CCC(NC(=O)c2[nH]cnc2C(=O)N[C@@H](Cc2ccccc2)C(=O)OCc2ccccc2)CC1 | -1.27%
N/C(=N\OC(=O)c1cc(-c2ccccc2)nc2ccccc12)c1ccncc1 | -3.22%
O=C(c1ccco1)N1CCN(CCOc2ccccc2)CC1 | 9.67%

SMILES | max response
COc1ccc2c(c1)C=CC1(O2)N(CCO)c2ccccc2C1(C)C (stereo not given) | 26% (active)
CC1CCC2CCCCC2N1C(=O)c1cc([N+](=O)[O-])cc([N+](=O)[O-])c1 (stereo not given) | 10.4%
CN(CCc1ccccc1)c1ccc([N+](=O)[O-])cn1 | 0.432%
CS(=O)(=O)c1ccccc1C(=O)Nc1ccc2sccc2c1 | 1.56%
NS(=O)(=O)c1ccc(CCNC(=O)c2ccc(Cl)cc2[N+](=O)[O-])cc1 | -2.71%
COc1ccc(/C=C2\N=C3CCCN3C2=O)cc1 | 39.3% (active)
Cc1c([N+](=O)[O-])c(N)nn1C | -1.77%
COc1cc(C)c(C)cc1S(=O)(=O)N1CCCc2ccccc21 | 17.6% (active)
COc1ccc(NC(=S)SC)cc1OC | -3.14%
Nc1nonc1C(=O)NCCc1ccccc1 | 10.9%
Cc1nc2ccccc2c(=O)n1NC(=O)c1ccccc1 | -1.37%
O=C(CN1CCN(c2ccccn2)CC1)NC1CCCCC1 | 9.34%
CCOc1ccc(-n2c(SCC(=O)Nc3ccc(OC)cc3)nc3sc4c(c3c2=O)CCN(C)C4)cc1 | -3.77%
COc1cc(-c2nnn(CC(=O)NCc3ccccc3)n2)cc(OC)c1OC | -0.552%
N#Cc1ccc(CSc2ncccn2)cc1 | 19.6% (active)
COC(=O)c1cc2occc2n1Cc1nc(-c2ccccc2C)oc1C | -1.91%
COCc1cc(C(C)=O)ccc1OC | -7.85%
Cc1ccc(S(=O)(=O)NCC(=O)N(CC(=O)NC(C)(C)C)Cc2cccs2)cc1 | 0.104%
CCN(CC)Cc1cc(C(C)=O)ccc1O | -3.77%
Cc1cc(C)c2c(Cn3ccnc3)cc(=O)oc2c1 | -3.34%
CC(C)c1nnc(NC(=O)CCC(=O)N2CCN(c3cccc(Cl)c3)CC2)s1 | 4.84%
Cc1noc(C)c1COc1ccc2ccc(=O)oc2c1 | -2.41%
C/C(=N\NS(=O)(=O)c1ccccc1)c1c(O)cc(C)oc1=O | 3.15%

SMILES | max response
CCCCNC(=O)CN1C(=O)NC(Cc2ccccc2)(Cc2ccccc2)C1=O | -4.58%
COc1ccc(OC)c(NC(=O)c2cccc(S(=O)(=O)N3CCN(C(C)=O)CC3)c2)c1 | -2.4%
COC(=O)c1cccc([N+](=O)[O-])c1CS(=O)(=O)c1ccc(C)cc1 | 1.48%
CCC(=O)c1ccc(OC(=O)/C=C/c2cc(OC)c(OC)c(OC)c2)cc1 | -6.8%
CSc1ccccc1OCc1cc(C(=O)N2C[C@H]3CC[C@H]2C3)no1 | 45.3% (active)
N#Cc1nc(Cc2cccc3ccccc23)oc1NCc1ccc2c(c1)OCO2 | -2.28%
O=c1cc(CCl)nc2scc(-c3ccccc3)n12 | 3.02%
COCCCNC(=O)c1ccc2c(c1)ncn2-c1ccccc1OC | 10.4%
CCOCCn1c(-c2ccccc2)nc2ccccc21 | -1.28%
Cc1cc(=O)oc2c(C)c(OCC(=O)NCCN3CCOCC3)ccc12 | 7.13%
CCn1ccnc1CNC(=O)CC1C(=O)NCCN1CCCc1ccccc1 (stereo not given) | -2.05%
O=C(Nc1cc(S(=O)(=O)N2CCOCC2)ccc1Cl)c1cc(=O)c2ccccc2o1 | 2.68%
CCOC(=O)C1=C(C(=O)OCC)C(C(=O)OCC)N(S(=O)(=O)C(F)(F)F)c2ccccc21 (stereo not given) | 2.14%
COc1cc2c(cc1NC(=O)COC(=O)/C=C/c1ccccc1)oc1ccccc12 | 0.0459%
Cc1cc(C)c2nc(NC(=O)c3ccc4c(c3)OCO4)sc2c1 | -3.86%
COc1ccc(-c2csc(NC(=O)c3ccc(N4C(=O)CCC4=O)cc3)n2)cc1OC | -1.22%
Cc1ccc(C(=O)N/C(=C\c2cn(S(=O)(=O)N(C)C)c3ccccc23)C(=O)N2CCCC2)cc1 | -4.36%
Nc1nc(SCC(=O)N2CCN(S(=O)(=O)c3ccc(Cl)cc3)CC2)n[nH]1 | 6.07%
Cc1ccc(C(=O)N/C(=C\c2ccc(F)cc2)C(=O)NCCN2CCOCC2)cc1 | -2.99%
O=C(NNc1c2ccccc2nc2ccccc12)c1cc2ccccc2cc1O | -1.17%
COc1ccc(NC(=O)C2CCCN(S(=O)(=O)c3cccc4cccnc34)C2)cc1 (stereo not given) | -0.912%
COc1ccc(OC)c(Nc2nc3ccccc3n3cnnc23)c1 | -2.88%
CCCNC(=O)NCc1ccc(N2CCCC2=O)cc1 | -2.06%

SMILES | max response
COc1ccccc1/C=C/C(=O)NC(=S)N1CCOCC1 | 47.7% (active)
COc1cc(C(=O)Nn2c(CC(C)C)nc3ccccc3c2=O)cc(OC)c1OC | -3.7%
Oc1ccc(/C=N/Nc2ccc(C(F)(F)F)cn2)cc1O | 57.2% (active)
COc1ccc(-c2ocnc2C(=O)Nc2ccc3c(c2)CCC3)cc1 | -4.1%
CCCCC(=O)Nc1c2c(nn1-c1ccc([N+](=O)[O-])cc1)CS(=O)(=O)C2 | -4.82%
COc1ccc(C)cc1Nc1n[n+](-c2ccccc2)c(-c2cccc(Cl)c2Cl)s1 | -1.46%
CC(/C=N/NC(=O)c1cc(-c2ccc3ccccc3c2)n[nH]1)=C\c1ccco1 | 22.2% (active)
CN(C)c1ccc(S(=O)(=O)NCC(=O)NCC2CCCCC2)cc1[N+](=O)[O-] | -5.92%
O=C(Nc1cccc(NC(=O)c2ccc(Br)cc2)c1)c1ccccc1 | 2.45%
COc1cc(CNc2ncn[nH]2)ccc1OCc1ccccc1C | 36.9% (active)
Cc1ccc(F)cc1NC(=O)N1CCCN(c2ccc(C(F)(F)F)cn2)CC1 | -0.488%
COc1cc2ccccc2cc1C(=O)Nc1ccc(NC(=O)c2cccs2)cc1 | -2.59%
Cc1cccc(C(=O)N2CCCC(Nc3ccc(C(C)C)cc3)C2)n1 (stereo not given) | 17.8%
COc1ccc(NC(=O)CCCC2CCCCC2)c(OC)c1 | 31.1% (active)
OCCN1CCN(C(=S)c2ccc(-c3ccccc3)cc2)CC1 | -2.28%
O=C(CN1CCC(O)(c2cccc(C(F)(F)F)c2)CC1)NCCc1ccccc1 | -0.807%
CC1C(=O)Nc2ccccc2N1C(=O)c1c(F)cccc1F (stereo not given) | -2.05%
COc1ccc(/C=N/NC(=O)c2ccccc2)cc1OS(=O)(=O)c1ccccc1 | 17.9% (active)
COc1cc(-c2noc(C3CCCN(S(=O)(=O)c4cccc(Cl)c4)C3)n2)cc(OC)c1OC (stereo not given) | -4.41%
CC1(C)CC(CCC(=O)Nc2ccccc2Cl)C(=O)O1 (stereo not given) | 5.32%
CN(CCNC(=O)c1cc2c(-c3ccccc3F)nn(C)c2s1)C1CCCCC1 | -2.34%
